In test [1] the target is T1, Tyrosine-protein kinase ITK/TSK (Homo sapiens) (UniProt Q08881).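 Note: values are mean percent inhibition of ITK from the GSK PKIS screen.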
T1 sequence (whole entry): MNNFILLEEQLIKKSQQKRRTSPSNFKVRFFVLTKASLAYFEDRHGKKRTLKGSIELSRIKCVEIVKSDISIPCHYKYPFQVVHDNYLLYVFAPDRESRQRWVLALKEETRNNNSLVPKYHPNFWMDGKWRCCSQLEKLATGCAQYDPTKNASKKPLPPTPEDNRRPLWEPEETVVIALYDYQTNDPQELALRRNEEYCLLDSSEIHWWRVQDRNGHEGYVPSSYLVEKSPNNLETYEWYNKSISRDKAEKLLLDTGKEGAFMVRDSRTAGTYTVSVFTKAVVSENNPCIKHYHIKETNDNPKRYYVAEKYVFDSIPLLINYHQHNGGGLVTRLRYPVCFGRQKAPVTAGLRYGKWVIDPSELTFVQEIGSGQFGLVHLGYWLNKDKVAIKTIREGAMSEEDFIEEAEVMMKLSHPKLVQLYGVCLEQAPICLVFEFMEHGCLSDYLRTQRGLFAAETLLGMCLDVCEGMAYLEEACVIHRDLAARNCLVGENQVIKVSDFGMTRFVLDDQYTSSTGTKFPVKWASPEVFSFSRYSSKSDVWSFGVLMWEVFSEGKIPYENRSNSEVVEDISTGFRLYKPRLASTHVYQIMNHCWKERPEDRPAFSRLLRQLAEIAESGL
The conditions noted are these: at 1 µM.

The target of test [2] is Tyrosine-protein kinase JAK1 (Homo sapiens) (UniProt P23458). The conditions noted are these: at 0.1 µM.
The target is the same in test [3]. The conditions noted are these: at 1 µM.
The target of test [4] is Tyrosine-protein kinase JAK2 (Homo sapiens) (UniProt O60674). Conditions: at 0.1 µM.
Sequence of Tyrosine-protein kinase JAK2 (Homo sapiens) (O60674 whole entry): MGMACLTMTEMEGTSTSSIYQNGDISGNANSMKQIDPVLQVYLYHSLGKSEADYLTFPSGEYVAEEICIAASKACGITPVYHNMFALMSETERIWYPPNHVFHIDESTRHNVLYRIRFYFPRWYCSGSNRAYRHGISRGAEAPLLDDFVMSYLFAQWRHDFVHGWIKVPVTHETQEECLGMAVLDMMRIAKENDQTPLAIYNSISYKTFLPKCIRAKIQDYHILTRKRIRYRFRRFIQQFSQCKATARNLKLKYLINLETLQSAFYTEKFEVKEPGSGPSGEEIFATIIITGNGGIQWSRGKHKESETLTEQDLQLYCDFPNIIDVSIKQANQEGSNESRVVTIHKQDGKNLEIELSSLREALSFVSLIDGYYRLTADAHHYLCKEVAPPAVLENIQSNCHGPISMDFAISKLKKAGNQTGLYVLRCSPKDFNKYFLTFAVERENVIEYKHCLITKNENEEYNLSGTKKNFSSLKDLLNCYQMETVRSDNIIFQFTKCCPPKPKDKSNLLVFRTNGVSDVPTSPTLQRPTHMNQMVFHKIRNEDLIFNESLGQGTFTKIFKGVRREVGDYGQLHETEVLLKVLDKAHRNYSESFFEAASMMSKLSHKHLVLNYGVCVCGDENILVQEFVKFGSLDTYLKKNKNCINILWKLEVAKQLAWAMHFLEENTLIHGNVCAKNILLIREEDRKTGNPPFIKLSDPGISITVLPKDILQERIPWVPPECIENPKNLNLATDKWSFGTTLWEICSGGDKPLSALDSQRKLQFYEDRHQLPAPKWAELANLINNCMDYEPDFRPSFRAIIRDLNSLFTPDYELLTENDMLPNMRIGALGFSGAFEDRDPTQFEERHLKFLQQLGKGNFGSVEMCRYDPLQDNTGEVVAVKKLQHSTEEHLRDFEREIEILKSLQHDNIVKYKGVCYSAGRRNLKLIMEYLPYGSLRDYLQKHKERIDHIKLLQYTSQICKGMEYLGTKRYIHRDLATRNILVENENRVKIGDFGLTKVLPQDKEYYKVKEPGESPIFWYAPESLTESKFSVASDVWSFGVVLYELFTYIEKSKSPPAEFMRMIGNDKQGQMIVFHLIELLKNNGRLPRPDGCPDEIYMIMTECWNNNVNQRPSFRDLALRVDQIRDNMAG
The target is the same in test [5]. Conditions: at 1 µM.
In test [6] the target is T2, Tyrosine-protein kinase JAK3 (Homo sapiens) (UniProt P52333).
T2 sequence (whole entry): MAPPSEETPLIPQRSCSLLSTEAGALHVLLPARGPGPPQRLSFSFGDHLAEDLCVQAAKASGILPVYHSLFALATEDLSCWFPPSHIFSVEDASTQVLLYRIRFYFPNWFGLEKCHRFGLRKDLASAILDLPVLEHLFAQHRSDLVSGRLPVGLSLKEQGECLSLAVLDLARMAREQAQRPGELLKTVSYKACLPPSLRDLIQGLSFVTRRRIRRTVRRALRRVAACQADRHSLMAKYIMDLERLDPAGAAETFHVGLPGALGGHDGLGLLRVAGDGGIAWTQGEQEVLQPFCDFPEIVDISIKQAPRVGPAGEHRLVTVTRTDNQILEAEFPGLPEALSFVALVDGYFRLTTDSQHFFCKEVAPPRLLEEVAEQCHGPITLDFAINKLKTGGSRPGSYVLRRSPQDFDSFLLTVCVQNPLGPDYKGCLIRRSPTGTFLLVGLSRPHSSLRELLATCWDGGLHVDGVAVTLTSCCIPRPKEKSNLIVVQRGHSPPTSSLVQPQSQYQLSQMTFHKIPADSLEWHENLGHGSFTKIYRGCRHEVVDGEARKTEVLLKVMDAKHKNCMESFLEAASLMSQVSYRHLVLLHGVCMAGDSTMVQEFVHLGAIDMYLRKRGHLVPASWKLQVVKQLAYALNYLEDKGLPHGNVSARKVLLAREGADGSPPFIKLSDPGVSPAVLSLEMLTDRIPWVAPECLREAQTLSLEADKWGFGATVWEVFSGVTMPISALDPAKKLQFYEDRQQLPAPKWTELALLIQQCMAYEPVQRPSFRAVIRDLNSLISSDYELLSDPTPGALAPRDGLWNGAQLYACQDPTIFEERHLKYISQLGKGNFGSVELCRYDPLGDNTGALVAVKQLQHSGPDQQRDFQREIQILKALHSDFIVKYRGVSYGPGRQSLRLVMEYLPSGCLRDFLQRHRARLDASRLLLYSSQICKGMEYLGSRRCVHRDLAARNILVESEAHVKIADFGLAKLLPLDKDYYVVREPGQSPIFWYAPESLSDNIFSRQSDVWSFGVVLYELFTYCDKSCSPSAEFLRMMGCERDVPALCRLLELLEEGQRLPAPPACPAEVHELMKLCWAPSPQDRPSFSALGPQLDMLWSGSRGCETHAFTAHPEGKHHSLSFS
The conditions noted are these: at 0.1 µM.

Test [7] concerns the target T2, Tyrosine-protein kinase JAK3 (Homo sapiens). Conditions: at 1 µM.
In test [8] the target is Vascular endothelial growth factor receptor 2 (Homo sapiens) (UniProt P35968). The conditions noted are these: at 0.1 µM.
Sequence of Vascular endothelial growth factor receptor 2 (Homo sapiens) (P35968 whole entry): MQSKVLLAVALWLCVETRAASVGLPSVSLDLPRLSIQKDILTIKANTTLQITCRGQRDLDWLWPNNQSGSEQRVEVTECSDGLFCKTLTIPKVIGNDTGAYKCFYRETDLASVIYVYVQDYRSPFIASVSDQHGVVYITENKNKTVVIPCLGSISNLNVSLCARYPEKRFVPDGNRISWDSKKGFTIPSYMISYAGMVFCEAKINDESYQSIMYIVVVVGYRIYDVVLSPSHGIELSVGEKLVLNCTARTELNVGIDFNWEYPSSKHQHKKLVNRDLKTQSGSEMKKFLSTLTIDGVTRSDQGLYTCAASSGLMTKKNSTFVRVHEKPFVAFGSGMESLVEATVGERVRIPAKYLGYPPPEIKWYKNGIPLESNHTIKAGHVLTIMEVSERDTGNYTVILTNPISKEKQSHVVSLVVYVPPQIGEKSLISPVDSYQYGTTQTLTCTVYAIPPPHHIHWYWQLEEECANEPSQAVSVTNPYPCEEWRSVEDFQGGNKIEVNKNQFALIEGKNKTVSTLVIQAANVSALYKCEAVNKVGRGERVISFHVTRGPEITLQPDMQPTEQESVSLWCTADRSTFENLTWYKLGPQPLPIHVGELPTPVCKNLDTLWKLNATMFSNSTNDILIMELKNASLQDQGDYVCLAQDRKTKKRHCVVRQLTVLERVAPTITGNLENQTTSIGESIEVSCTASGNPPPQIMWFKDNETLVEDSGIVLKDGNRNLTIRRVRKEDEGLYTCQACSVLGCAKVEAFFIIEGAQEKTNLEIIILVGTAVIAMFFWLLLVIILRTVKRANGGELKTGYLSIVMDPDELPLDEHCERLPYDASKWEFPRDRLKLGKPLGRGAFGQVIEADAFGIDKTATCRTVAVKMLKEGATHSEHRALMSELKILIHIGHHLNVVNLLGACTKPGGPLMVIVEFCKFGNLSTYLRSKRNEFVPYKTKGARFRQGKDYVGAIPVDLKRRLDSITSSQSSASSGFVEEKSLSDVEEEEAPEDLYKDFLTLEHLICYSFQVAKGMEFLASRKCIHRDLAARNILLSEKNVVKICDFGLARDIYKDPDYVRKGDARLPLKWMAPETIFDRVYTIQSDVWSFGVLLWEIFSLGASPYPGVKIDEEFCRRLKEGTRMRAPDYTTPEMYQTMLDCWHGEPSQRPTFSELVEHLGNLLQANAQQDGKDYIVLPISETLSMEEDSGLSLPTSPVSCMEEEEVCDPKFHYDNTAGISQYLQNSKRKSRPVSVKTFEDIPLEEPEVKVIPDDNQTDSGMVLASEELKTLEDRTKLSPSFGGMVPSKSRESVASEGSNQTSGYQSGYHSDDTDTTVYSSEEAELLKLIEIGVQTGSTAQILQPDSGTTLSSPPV
The target is the same in test [9]. Conditions: at 1 µM.
Test [10] concerns the target Mast/stem cell growth factor receptor Kit (Homo sapiens) (UniProt P10721). The conditions noted are these: at 0.1 µM.
For test [11] the target is unchanged. The conditions noted are these: at 1 µM.
Test [12] relates to Mast/stem cell growth factor receptor Kit (Homo sapiens), P10721 [D816V]. The conditions noted are these: at 0.1 µM.
Sequence of Mast/stem cell growth factor receptor Kit (Homo sapiens), P10721 [D816V] (P10721 whole entry D816V): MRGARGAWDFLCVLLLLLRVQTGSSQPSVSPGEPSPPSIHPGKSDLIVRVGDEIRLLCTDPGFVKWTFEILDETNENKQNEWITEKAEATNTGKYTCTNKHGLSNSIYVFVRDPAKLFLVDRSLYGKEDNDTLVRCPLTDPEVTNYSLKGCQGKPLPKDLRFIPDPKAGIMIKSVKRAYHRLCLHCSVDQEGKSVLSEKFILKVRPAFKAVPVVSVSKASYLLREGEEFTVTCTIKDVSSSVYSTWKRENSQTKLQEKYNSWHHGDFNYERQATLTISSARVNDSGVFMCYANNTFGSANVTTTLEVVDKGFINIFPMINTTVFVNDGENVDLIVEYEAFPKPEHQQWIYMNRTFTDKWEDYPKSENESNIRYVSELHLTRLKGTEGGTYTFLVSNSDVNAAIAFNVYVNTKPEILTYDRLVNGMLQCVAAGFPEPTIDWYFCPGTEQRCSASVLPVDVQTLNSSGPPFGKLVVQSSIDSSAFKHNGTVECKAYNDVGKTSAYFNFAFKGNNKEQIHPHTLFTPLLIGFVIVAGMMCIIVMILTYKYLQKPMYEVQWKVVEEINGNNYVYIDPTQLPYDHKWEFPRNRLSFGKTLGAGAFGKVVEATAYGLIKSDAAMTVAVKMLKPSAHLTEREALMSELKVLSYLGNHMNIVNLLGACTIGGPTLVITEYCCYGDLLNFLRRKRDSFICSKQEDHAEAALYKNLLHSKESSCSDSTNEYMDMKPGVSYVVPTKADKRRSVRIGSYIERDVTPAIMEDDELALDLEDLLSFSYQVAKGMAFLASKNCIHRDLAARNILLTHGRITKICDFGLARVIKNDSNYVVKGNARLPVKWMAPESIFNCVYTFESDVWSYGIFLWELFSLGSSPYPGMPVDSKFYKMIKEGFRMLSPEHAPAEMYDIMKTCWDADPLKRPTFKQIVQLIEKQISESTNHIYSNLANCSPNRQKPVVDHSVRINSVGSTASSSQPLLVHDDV
Test [13] shares this test system. The conditions noted are these: at 1 µM.
Test [14] has as its system Mast/stem cell growth factor receptor Kit (Homo sapiens), P10721 [T670I]. Conditions: at 0.1 µM.
Test [15] has the same test system. The conditions noted are these: at 1 µM.
Test [16] concerns Mast/stem cell growth factor receptor Kit (Homo sapiens), P10721 [V560G]. The conditions noted are these: at 0.1 µM.
Sequence of Mast/stem cell growth factor receptor Kit (Homo sapiens), P10721 [V560G] (P10721 whole entry V560G): as the sequence (P10721 whole entry D816V) above, with V560G, V816D counted along it
Test [17] has the same test system. The conditions noted are these: at 1 µM.
In test [18] the target is Tyrosine-protein kinase Lck (Homo sapiens) (UniProt P06239). The conditions noted are these: at 0.1 µM.
Sequence of Tyrosine-protein kinase Lck (Homo sapiens) (P06239 2-509 limits assumed): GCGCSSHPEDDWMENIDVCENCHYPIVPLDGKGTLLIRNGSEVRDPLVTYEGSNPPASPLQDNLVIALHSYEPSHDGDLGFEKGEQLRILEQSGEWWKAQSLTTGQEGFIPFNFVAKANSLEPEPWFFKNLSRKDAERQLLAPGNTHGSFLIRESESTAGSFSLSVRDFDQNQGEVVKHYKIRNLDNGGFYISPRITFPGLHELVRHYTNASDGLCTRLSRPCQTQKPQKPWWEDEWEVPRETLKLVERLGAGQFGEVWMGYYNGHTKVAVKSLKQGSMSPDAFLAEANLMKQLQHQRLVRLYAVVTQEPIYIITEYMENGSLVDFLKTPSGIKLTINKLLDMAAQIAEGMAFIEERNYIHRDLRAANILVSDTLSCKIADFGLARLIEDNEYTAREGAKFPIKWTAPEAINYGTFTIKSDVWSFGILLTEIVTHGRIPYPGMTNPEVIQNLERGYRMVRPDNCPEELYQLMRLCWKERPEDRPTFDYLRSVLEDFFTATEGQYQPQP
Test [19] shares this target. The conditions noted are these: at 1 µM.
Test [20] has as its target Leukocyte tyrosine kinase receptor (Homo sapiens) (UniProt P29376). Conditions: at 0.1 µM.

SMILES strings stand for the structures.

This is an account of results in ChEMBL document CHEMBL1961873, “Compounds: GSK PKIS; Assays: Nanosyn kinase panel” (2012).

Sequence of Mast/stem cell growth factor receptor Kit (Homo sapiens), P10721 [T670I] (P10721 whole entry T670I): as the sequence (P10721 whole entry D816V) above, with T670I, V816D counted along it
Sequence of Mast/stem cell growth factor receptor Kit (Homo sapiens) (P10721 whole entry): as the sequence (P10721 whole entry D816V) above, with V816D counted along it
Sequence of Leukocyte tyrosine kinase receptor (Homo sapiens) (P29376 whole entry): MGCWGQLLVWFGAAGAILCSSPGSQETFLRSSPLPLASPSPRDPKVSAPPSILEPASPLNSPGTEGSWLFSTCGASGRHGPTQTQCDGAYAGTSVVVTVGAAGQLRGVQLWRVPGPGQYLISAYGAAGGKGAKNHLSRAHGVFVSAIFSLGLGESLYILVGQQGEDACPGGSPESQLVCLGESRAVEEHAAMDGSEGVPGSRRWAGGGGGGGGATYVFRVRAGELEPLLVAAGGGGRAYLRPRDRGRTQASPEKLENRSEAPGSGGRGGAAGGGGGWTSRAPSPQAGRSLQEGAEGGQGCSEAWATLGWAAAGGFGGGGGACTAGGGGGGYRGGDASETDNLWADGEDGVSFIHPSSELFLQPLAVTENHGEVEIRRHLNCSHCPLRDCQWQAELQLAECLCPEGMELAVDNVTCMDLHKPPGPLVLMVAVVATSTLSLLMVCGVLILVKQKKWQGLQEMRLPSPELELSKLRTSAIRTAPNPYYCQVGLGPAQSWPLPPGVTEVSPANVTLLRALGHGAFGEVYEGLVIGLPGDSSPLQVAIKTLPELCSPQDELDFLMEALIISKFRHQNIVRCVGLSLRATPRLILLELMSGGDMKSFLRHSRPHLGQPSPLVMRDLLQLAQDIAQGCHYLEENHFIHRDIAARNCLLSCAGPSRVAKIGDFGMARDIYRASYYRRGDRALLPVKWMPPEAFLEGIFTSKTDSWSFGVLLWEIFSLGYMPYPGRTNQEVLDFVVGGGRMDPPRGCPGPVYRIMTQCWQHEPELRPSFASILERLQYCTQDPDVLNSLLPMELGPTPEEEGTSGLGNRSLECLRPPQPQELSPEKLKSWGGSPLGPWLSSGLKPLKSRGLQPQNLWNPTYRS

For `COc1cc(N2CCN(C(C)C)CC2)ccc1Nc1nc(Nc2cccc(F)c2C(=O)O)c2cc[nH]c2n1`, the inhibition in test [1] was 5.92%; in test [2], 4.17%; in test [3] it was 8.87%; in test [4], 6.66%; in test [5], 2.37%; in test [6] it was -1.39%. Besides, the inhibition in test [7] was 0.51%; in [8] it was 4.67%; in [9], 6.45%; in test [10] it was 2.86%; in [11], 8.76%; in [12], 3.82%. Moreover, the inhibition is 3.22% in [13]; 2.33% in [14]; 3.08% in test [15]; -0.92% in test [16]; 0.71% in [17]; 1.92% in test [18]. Also, the results for the inhibition in [19] and in test [20] were 2.86% and 66.4%, respectively.

Regarding `c1cnn2ncc(-c3ccnc(NCCCN4CCOCC4)n3)c2c1`, the inhibition in [1] was 0.08%; in test [2], 2.8%; in test [3] it was 4.8%; in test [4], 2.27%; in test [5] it was 1.4%; in test [6], -1.85%. For the same compound, the inhibition in [7] was -2.75%; in test [8], 5.58%; in test [9], 6.83%; in test [10], 5.59%; in test [11], 5.88%; in [12] it was 6.89%. For the same compound, the inhibition in test [13] was 4.06%; in test [14], 9.96%; in test [15] it was 3.97%; in [16], -0.98%; in test [17], -1.13%; in [18] it was 1.55%. Moreover, the figures for the inhibition in test [19] and in test [20] were 1.64% and 2.87%, respectively.

On to `O=C1Nc2ccccc2/C1=C1\CCc2cc(O)ccc21`, for which the inhibition in [1] is 14.6%; in test [2], 3.42%; in test [3], 12.7%; in test [4] it was 1.74%; in [5], 3.79%; in test [6] it was -0.09%. For the same compound, the inhibition was 13.3% in [7]; 10.5% in [8]; 37.8% in [9]; 66.3% in [10]; 93.7% in test [11]; 4.08% in test [12]. Further, the inhibition was determined as 1.34% in test [13]; 39.3% in [14]; 88.1% in test [15]; 6.44% in test [16]; 41.6% in test [17]; 3.68% in [18]. The inhibition came to 8.53% in [19] and 7.84% in test [20].

For the compound `NS(=O)(=O)c1ccc(N/N=C2\C(=O)Nc3ccc(C(=O)NCc4ccncc4)cc32)cc1`, the inhibition in test [1] was 3.12%; in test [2] it was 3.77%; in test [3], 9.66%; in test [4] it was 0.74%; in test [5], 1.38%; in test [6] it was -0.81%. Further, the inhibition in test [7] was determined as 6.2%; in test [8] it was 7.35%; in test [9] it was 34.5%; in [10], 4.44%; in [11], 12.5%; in test [12], 3.05%. Besides, the inhibition in test [13] is 12.7%; in test [14], 1.57%; in test [15], 4.42%; in test [16] it was 1.34%; in [17], 10.7%; in [18] it was 2.05%. Moreover, the figures for the inhibition in [19] and in test [20] were 8.27% and 2.1%, respectively.

As for `CS(=O)(=O)CCNCc1ccc(-c2ccc3ncnc(Nc4ccc(OCc5ccccc5)cc4)c3c2)o1`, the inhibition in [1] is 2.16%; in test [2] it was 6.4%; in test [3], 5.72%; in test [4], 1.29%; in [5], 0.35%; in test [6], -2%. Besides, the inhibition in test [7] is -1.45%; in test [8], 3.83%; in [9] it was 6.56%; in test [10] it was 2.46%; in [11] it was 8.96%; in test [12], 2.54%. Also, the inhibition worked out at 2.47% in test [13]; 3.32% in test [14]; 4.61% in test [15]; 4.25% in [16]; 1.48% in test [17]; 4.19% in test [18]. Moreover, the inhibition was found to be 22% in test [19] and 4.28% in test [20].

Consider `COc1cc2c(cc1Nc1nc(Nc3cccc(F)c3C(N)=O)c3cc[nH]c3n1)N(C(=O)CN1CCN(C(C)C)CC1)CC2`, for which the inhibition in [1] was 4.16%; in test [2], -0.19%; in test [3] it was -3.81%; in [4], 0.65%; in [5] it was 2.21%; in test [6], 0.64%. Moreover, the inhibition was 6.68% in [7]; 0.99% in [8]; 9.98% in test [9]; -1.31% in test [10]; 1.51% in [11]; -0.69% in test [12]. Besides, the inhibition in test [13] is 0.07%; in test [14] it was -0.28%; in test [15], -0.5%; in [16], -3.41%; in [17], -2.31%; in test [18], 2.47%. Moreover, the results for the inhibition in [19] and in test [20] were 0.75% and 27.6%, respectively.

A word on the inhibition: it is the relative decrease from the control value, in per cent.
